Data taken from PubChem BioAssay (NCI).
Compounds without any hit were thinned out: in the full panel of roughly 79,000, 15% have a hit. Calls of active or inactive are those of the source. No stated cut-off is given here; in the data, active means growth inhibition above about 70%; inactive means the rest.

Assay: NCI Yeast Anticancer Drug Screen. Data for the rad50 strain (AID 155);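 further: 0% = growth of vehicle-only cultures of the same strain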
Conditions: S. cerevisiae rad50 strain growth inhibition; at 50.0 µM; hits give high values
Procedure, shortened: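 A DNA repair-deficient yeast mutant serves as the test organism; compound-induced growth inhibition is calculated against vehicle-treated cells.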

Row | Compound | growth inhibition
1 | CCOC(=O)c1cc2cc([N+](=O)[O-])ccc2[nH]1 | 10% (inactive)
2 | Cc1cc(NS(=O)(=O)c2ccc(NC(=O)c3cccn4c(=O)c5ccccc5nc34)cc2)no1 | -24.6% (inactive)
3 | CN(C)/C=C(/N=C(C#N)C#N)C1OCCO1 | 4.1% (inactive)
4 | Cc1cccc(C2=NC(=C3CCCCC3)C(=O)O2)c1 | 4.5% (inactive)
5 | C1CCC(C(CCCCC(C2CCCCC2)C2CCCCC2)C2CCCCC2)CC1 | 46.5% (inactive)
6 | COC(=O)c1ccc(CSc2ccc(N)cc2)cc1 | 53.1% (inactive)
7 | O=C(OC1CCCC1)C1(O)CCCCC1 | 18.2% (inactive)
8 | c1ccc(C(c2ccccc2)c2cc(-c3cc(C(c4ccccc4)c4ccccc4)[nH]n3)n[nH]2)cc1 | -9.25% (inactive)
9 | Cn1c(N)c(-n2[nH]c(=O)n(-c3ccccc3)c2=O)c(=O)n(C)c1=O | -20.6% (inactive)
10 | CCN(CC)CCN(C(=Nc1ccccc1)N1CCCCC1)c1ccccc1 | 6.8% (inactive)
11 | CCOC(=O)c1c(C(F)(F)F)oc2c1ccc1nc3nonc3nc12 | 43.6% (inactive)
12 | Cc1ccc(NC(=O)C(=O)CC(=O)c2c(C)n([O-])c3ccccc3[n+]2=O)cc1C | -6.2% (inactive)
13 | O=C1Nc2cc([N+](=O)[O-])c(Br)cc2C1=O | 22.1% (inactive)
14 | [O]=[W](=[O])([OH])[OH] | -11.3% (inactive)
15 | O=C1c2ccccc2NC(c2cc(Cl)cc(Cl)c2O)N1CCc1ccccn1 (stereo not given) | 8.05% (inactive)
16 | COC(=O)c1cc(-c2cccc3ccccc23)[nH]c(=O)c1C#N | 8.85% (inactive)
17 | CN1CCN(C2CCCc3ccccc3C2O)CC1 (stereo not given) | -0.75% (inactive)
18 | NCCCn1[nH]c(=O)c2ncccc2c1=O | -60.1% (inactive)
19 | CCCC1OC(c2ccccc2)OCC1CC (stereo not given) | 6.45% (inactive)
20 | Cc1ccccc1C(=O)NNC(=O)c1cccc2ccccc12 | 27.6% (inactive)

Row | Compound | growth inhibition
21 | Cc1cc(-n2cnc3c(Cl)ncnc32)ccc1N | 10.8% (inactive)
22 | COc1cc2c(cc1OC)C(c1ccccc1)OCC2 (stereo not given) | -8.25% (inactive)
23 | O=C(Nc1cccc2ccccc12)c1ccc(Cl)c(Cl)c1 | 38.6% (inactive)
24 | O=C([O-])c1ccc2c(c1)-c1nc-2nc2[n-]c(nc3nc(nc4[n-]c(n1)c1ccc(C(=O)[O-])cc41)-c1cc(C(=O)[O-])ccc1-3)c1ccc(C(=O)[O-])cc21.[Fe+2] | -1.2% (inactive)
25 | COc1ccc(-n2c(=O)c(N=Nc3ccccc3)c(O)n(-c3ccccc3OC)c2=S)cc1 | 39.5% (inactive)
26 | COc1ccc2c(c1)CCC1C(=O)NN=C21 (stereo not given) | 12.8% (inactive)
27 | CC(=Nc1ccc(Cl)c(Cl)c1)c1ccncc1 | -31.9% (inactive)
28 | CCOC(=O)CCNc1nc(N)nc(C)c1NC=O | -11.9% (inactive)
29 | Brc1ccc2oc3ccccc3c2c1 | 24.4% (inactive)
30 | C/C(N=NC(=S)N1CCCC1)=C1\C=CC=CN1O | 5.45% (inactive)
31 | NC(=O)CS | -14.3% (inactive)
32 | CCC(=O)C12CCCC1=NC(=N)N=C2C1=NC(=N)N=C2CCCC21C(=O)CC (stereo not given) | -10.3% (inactive)
33 | COc1ccc([N+](=O)[O-])c2c(C)cc(=O)[nH]c12 | 32.1% (inactive)
34 | CCC(c1ccc(Cl)cc1)N(CC)c1ccccn1 (stereo not given) | 7% (inactive)
35 | COc1ccc(/C=C2/SC(=Nc3ccccc3)N(NC(=O)Cc3ccccc3)C2=O)c(OC)c1 | -17.9% (inactive)
36 | CCOC(=O)c1n[nH]c(C)c1C/C(=N/O)c1ccccc1 | -14.3% (inactive)
37 | CC(=O)N1OCCc2ccccc21 | 8.2% (inactive)
38 | C(#CC(Sc1ccccc1)=C(Sc1ccccc1)Sc1ccccc1)Sc1ccccc1 | 3.1% (inactive)
39 | O=C1C(Cl)=C(N(C(=O)c2ccccc2)C(=O)c2ccccc2)C(=O)c2ccccc21 | 6.6% (inactive)
40 | O=NN(CCCl)C(=O)NC1CCC(C(=O)O)CC1 (stereo not given) | 29.6% (inactive)
